Source: PubChem BioAssay (NCI)
About 83,000 compounds went through this panel and 20% of them were active in at least one assay; those are over-represented in the sample as a whole.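 Results are percent growth after 48 hours of single-concentration exposure. 100 means growth as in untreated cells, lower positive values show inhibition; negative values down to -100 show cell death.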 A number with no mark means an inactive call. The source made the active and inactive calls. How the source made its calls: active means growth percent below 10; inactive means the rest.

Assays:
Assay in all cases: NCI-60 one-dose screen, 48 h (100 = growth as untreated, 0 = no growth, -100 = all killed)
[1] = tested on: SK-MEL-2 melanoma; conditions: 10 µM
[2] = tested on: EKVX NSCLC; conditions: 10 µM
[3] = tested on: SN12C renal; conditions: 10 µM
[4] = tested on: UO-31 renal; conditions: 10 µM
[5] = tested on: TK-10 renal; conditions: 10 µM unless noted
[6] = tested on: ACHN renal; conditions: 10 µM
[7] = tested on: CAKI-1 renal; conditions: 10 µM
[8] = tested on: A498 renal; conditions: 10 µM
[9] = tested on: MOLT-4 leukemia; conditions: 10 µM
[10] = tested on: CCRF-CEM leukemia; conditions: 10 µM

Compound | growth [1] | growth [2] | growth [3] | growth [4] | growth [5] | growth [6] | growth [7] | growth [8] | growth [9] | growth [10]
COc1ccc(C)cc1OC | 112% | 108% | 99.3% | 89.8% | 104% | 115% | 101% | 94.5% | 110% | 
CCN(CC)C(=O)/C=C(/C)c1ccccc1 | 113% | 107% | 104% | 102% | 107% | 110% | 100% | 86.6% | 114% | 100%
CC(C)OC(=O)c1cc(NC(=S)OC(C)C)ccc1Cl | 96.4% | 85.8% | 93% | 80.2% | 86.1% | 98.7% | 53.6% |  | 75.7% | 88.8%
Cc1c(C(=O)O)c(=O)n(-c2ccccc2)n1C | 116% | 103% | 105% | 89.6% | 123% | 109% | 98.3% |  | 113% | 108%
CCCCCCCCCCCCCCCCC1CC(=O)OC1=O (centres undefined) | 113% | 96.9% | 101% | 93.5% | 107% | 110% | 97.9% |  | 118% | 96.5%
O=[N+]([O-])c1cccc(C(F)(F)F)c1 | 116% | 104% | 95.1% | 96.3% | 108% | 102% | 94.3% | 98.4% | 102% | 96.2%
COc1cc2cc(c1Cl)N(C)C(=O)C[C@H](OC(=O)[C@H](C)N(C)C(C)=O)[C@]1(C)O[C@H]1[C@H](C)[C@@H]1C[C@@](O)(NC(=O)O1)[C@H](OC)C=C/C=C(\C)C2 | 55.5% | 31.3% | 27.6% | 7.35% (active) | 26.5% | 16.6% | 6.3% (active) | 4.38% (active) | 14.2% | -7.22% (active)
C/C=C/CC(C)C(O)C1C(=O)NC(CC)C(=O)N(C)CC(=O)N(C)C(CC(C)C)C(=O)NC(C(C)C)C(=O)N(C)C(CC(C)C)C(=O)NC(C)C(=O)NC(C)C(=O)N(C)C(CC(C)C)C(=O)N(C)C(CC(C)C)C(=O)N(C)C(C(C)C)C(=O)N1C (centres undefined) | -36.5% (active) | 26.7% | 27.4% | 24.1% | 31.3% | 16.8% | 31% | -5.73% (active) | -4.07% (active) | 
Cn1cnc2nc(Cl)nc(Cl)c21 | -23.4% (active) | 104% | 22.4% | 45.2% | 4.15% (active) | 29.4% | -61.6% (active) | 62.6% | 35.8% | 
CO[C@H]1C[C@@H]2CC[C@@H](C)[C@@](O)(O2)C(=O)C(=O)N2CCCC[C@H]2C(=O)O[C@H]([C@H](C)C[C@@H]2CC[C@@H](O)[C@H](OC)C2)CC(=O)[C@H](C)C=C(C)[C@@H](O)[C@@H](OC)C(=O)[C@H](C)C[C@H](C)/C=C/C=C/C=C1C | 75.8% | 36.5% | 74.2% | 26.3% | 71.7% | 59.3% | 52.2% |  | 37.4% | 30.6%
O=C1C=C(O)C(=O)C=C1O | 107% | 102% | 107% | 79.2% | 102% | 97.2% | 97.4% | 92.4% | 91.3% | 
Oc1ccc(Cc2ccccc2)c2cccnc12 | 12.1% | 28.3% | 20.5% | -14.4% (active) | 9.22% (active) | 11.5% | -6.16% (active) |  | 3.7% (active) | 1.19% (active)
COc1cc(-c2ccc(NC(=O)NC3CC3)c(OC)c2)ccc1NC(=O)NC1CC1 | 96.3% | 94.6% | 91.6% | 46.5% | 99.6% | 63.8% |  | 59.3% | 38.1% | 47.8%
CCOc1ccc(/C=C/C(=O)c2ccccc2)cc1 | 91.9% | 107% | 95.7% | 84% | 97.6% | 108% |  | 88.8% | 77.6% | 55.9%
COCCOC(=O)c1ccc(C(C)C)cc1 | 96.9% | 100% | 103% | 94.5% |  | 107% | 99.4% | 92.8% | 88.2% | 90.6%
Nc1nc(N)c(N=Nc2ccc(C(=O)O)cc2)c(N)n1 | 97.1% | 100% | 91.4% | 53.6% | 130% | 103% |  | 96.2% | 102% | 102%
O=c1cc2oc3cc(O)c(O)cc3c(-c3ccccc3O)c-2cc1O | 110% | 84% | 66.4% | 34.9% | 108% | 24% |  | 48% | 63.8% | 11%
COC(=O)c1ccc(C(C)C)cc1 | 116% | 92.3% | 99.1% | 97.4% |  | 101% | 96.8% | 129% | 101% | 83.9%
COc1ccccc1NC(=O)c1cc2cc(Br)ccc2cc1O | -31.5% (active) | 22.4% | 9.1% (active) | -3.91% (active) | 39.8% | -6% (active) |  | 18.2% | -0.261% (active) | -4.98% (active)
O=[N+]([O-])c1ccc(-c2ncc(-c3ccc(Br)cc3)o2)cc1 | 99.1% | 101% | 103% | 84.5% | 108% | 94.2% |  | 68.4% | 97.6% | 92.6%
COS(=O)(=O)c1ccc(Br)cc1 | 95% | 106% | 93.9% | 86.2% |  | 103% | 115% | 113% | 129% | 127%
CSC[C@H](NC(=O)COc1cccc2cnccc12)C(=O)NC(Cc1ccccc1)C(O)C(=O)N1CSC[C@H]1C(=O)NC(C)(C)C (some centres undefined) | 113% | 103% | 102% | 94.4% |  | 109% | 95.5% | 95.6% | 101% | 111%
c1ccc(Sc2ccccc2)cc1 | 97.5% | 101% | 105% | 87% | 101% | 108% |  | 97.6% | 87.4% | 97.7%
C#CCSc1nnnn1-c1ccc(Br)c(C)c1 | 86.9% | 35.7% | 71.8% | -93.1% (active) | 111% | 92.5% |  | 124% | 88.4% | 87.5%
C#Cc1cccc(NC(=O)c2ccc(Cl)cc2Cl)c1 | 98.6% | 91.3% | 95.7% | 91.7% | 106% | 93.5% |  | 102% | 82.1% | 88.2%
O=C1C[C@H](c2ccccc2)[C@H](c2ccccc2)C1 | 93% | 106% | 98.7% | 81.9% | 94.2% | 102% | 89.7% |  | 94.9% | 95.1%
Cc1c(O)cccc1O | 93.5% | 106% | 88% | 111% |  | 107% | 61% | 125% | 90% | 100%
Clc1ccc(-c2n[nH]c3c2Cc2ccccc2-3)cc1Cl | 99.6% | 86.3% | 94.1% | 72.4% | 101% | 100% |  | 110% | 91.4% | 89.2%
COc1cc(CN)ccc1O | -8.32% (active) | 71.3% | 81.7% | 82.7% | 88.4% | 96% |  | 128% | 134% | 93.1%
